Common to all, as to assay: PBM binding z-score (relative to random genomic background probes); higher = stronger binding; sequences stand for … in GC…GCGATTGACAGCGTAGAATGAAGG
For assay [1], the system named is RARb homodimer (NR concentration 270 nM). The essentials:
(§1)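 Antibodies against each partner of ligand-free nuclear receptor dimers (one per run) detected binding on custom Agilent 4×180K protein-binding microarrays after 1 h incubation. The double-stranded probes had 34-nt variable regions carrying direct-repeat seeds, single-nucleotide variants, half-site ablations and random human genomic background sequences. Binding z-scores, from regression-normalized fluorescence, use the random background probes as reference.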

The test system of assay [2] is RARg:RXRa (NR concentration 270 nM, RXRa partner concentration 90 nM). Put shortly: as §1
Assay [3] relates to RARg homodimer (NR concentration 270 nM). The essentials: as §1
Assay [4] concerns RXRa DBDmut IVT, anti-RXR (DBD mutation: RXRa K156A/R161A, NR concentration 90 nM). The essentials:
as §1

The test system of assay [5] is RXRa homodimer (NR concentration 180 nM). Put shortly:
as §1

In assay [6] the test system is THRa:RXRa (NR concentration 90 nM, RXRa partner concentration 90 nM). The essentials: as §1
Assay [7] has as its system THRa homodimer (NR concentration 90 nM). Put shortly: as §1
Assay [8] has as its system VDR homodimer (NR concentration 270 nM). Put shortly:
as §1

In the case of ATCGAATGGTCGACGAGGTGAGTATACACCGTTT, the PBM binding z-score in assay [1] was -0.00631; in assay [2] it was 0.294; in assay [3] it was 0.526; in assay [4] it was -0.27; in assay [5] it was 0.305; in assay [6] it was 1.03. Moreover, the PBM binding z-score in assay [7] is 0.408; in assay [8], -0.381.

For ATATGTAGGCTAAGGGTCATTCAGGTTGGTTCGC, the PBM binding z-score in assay [1] was 3.85; in assay [2] it was 3.93; in assay [3], 2.76; in assay [4], 2.03; in assay [5], 4.31; in assay [6] it was 3.16. Besides, the PBM binding z-score was determined as 1.17 in assay [7] and 3.63 in assay [8].

Turning to ATATGTAGGTTATCGGGTCATTCAGTTTGCGCAT, the PBM binding z-score was found to be 3.05 in assay [1]; 3.09 in assay [2]; 2.5 in assay [3]; 1.87 in assay [4]; 3.47 in assay [5]; 3.23 in assay [6]. Moreover, the PBM binding z-score worked out at 3.19 in assay [7] and 4.34 in assay [8].

TCTAGTTGGTCACTGAGGTCACACACGACGGGTA: the PBM binding z-score in assay [1] stood at 4.59; in assay [2] it was 4.76; in assay [3], 4.83; in assay [4] it was 1.56; in assay [5], 5.14; in assay [6], 4.47. The figures for the PBM binding z-score in assay [7] and in assay [8] were 5.09 and 4.16, respectively.

As to AGAACCAGGGCACGCTGAGTTGATAGCAGAGTAG, the PBM binding z-score in assay [1] is 0.548; in assay [2], 0.797; in assay [3] it was 1.19; in assay [4] it was -0.0403; in assay [5] it was 0.657; in assay [6], 0.883. Besides, the PBM binding z-score in assay [7] was -0.00671; in assay [8], 0.466.

Consider ATCTCTAGGTAAAAGATCAGTGAATCCCGAGGAT, for which the PBM binding z-score in assay [1] is -0.353; in assay [2], 0.381; in assay [3], 0.48; in assay [4], -0.342; in assay [5], 0.281; in assay [6], 0.298. Also, the PBM binding z-score was 0.125 in assay [7] and -0.0729 in assay [8].

Consider CGAACCAGGTCATTGACAGGACAGTGAATAGTAA, for which the PBM binding z-score in assay [1] is 2.5; in assay [2] it was 4.94; in assay [3], 4.22; in assay [4], 3.22; in assay [5], 3.57; in assay [6], 3.31. For the same sequence, the PBM binding z-score amounted to 1.84 in assay [7] and 1.8 in assay [8].

Turning to ATCTCTAGGTAACCAAGTTCACTGAATGCCGAAC, the PBM binding z-score in assay [1] was found to be 2.26; in assay [2], 1.55; in assay [3], 1.41; in assay [4], 1.74; in assay [5], 1.36; in assay [6], 2.34. Besides, the PBM binding z-score in assay [7] came out at 1.27; in assay [8], 3.34.

Regarding CAAACTATGTCACGAAAGGTCAAAGTCGAATGAC, the PBM binding z-score amounted to 5.15 in assay [1]; 6.02 in assay [2]; 5.58 in assay [3]; 1.55 in assay [4]; 6.73 in assay [5]; 4.49 in assay [6]. The PBM binding z-score in assay [7] was 1.4; in assay [8], 2.8.

As to ATCTCTAGGTAAAGATCAGTGAAAGATCGATAGA, the PBM binding z-score in assay [1] is -0.585; in assay [2], 0.367; in assay [3], 0.528; in assay [4], -0.253; in assay [5], 0.257; in assay [6], 0.044. The PBM binding z-score is -0.362 in assay [7] and -0.142 in assay [8].

As for CGAACGAAGGCATGAGTTGATAGCAAATGCCGAT, the PBM binding z-score in assay [1] is -0.914; in assay [2], -0.373; in assay [3], -0.278; in assay [4], -0.249; in assay [5], -0.113; in assay [6] it was -0.643. The PBM binding z-score was -0.827 in assay [7] and -0.193 in assay [8].

Regarding CCTCGGAGGACAGAAGGACAGAGCTGTCCGCTTT, the PBM binding z-score in assay [1] is 0.278; in assay [2], -0.0569; in assay [3], 0.674; in assay [4] it was -0.277; in assay [5], -0.555; in assay [6], 0.672. Also, the PBM binding z-score in assay [7] is -0.622; in assay [8], -0.357.

For the sequence TCTTGTAGATCAAAGGTTAAGAATGCCGAAGCCT, the PBM binding z-score is 1.48 in assay [1]; 1.72 in assay [2]; 0.719 in assay [3]; 0.824 in assay [4]; 3.46 in assay [5]; 1.35 in assay [6]. Moreover, the PBM binding z-score in assay [7] was -0.308; in assay [8], -0.101.

On to CGAACTAGGTCAGGACAGGACAGTGAAGGATGAT, for which the PBM binding z-score in assay [1] is 2.54; in assay [2], 2.87; in assay [3] it was 4.34; in assay [4] it was 0.359; in assay [5], 1.59; in assay [6], 3.71. Also, the PBM binding z-score in assay [7] is 1.28; in assay [8], -0.189.
